About 7,900 targets were measured; listed, in parts, are those with a hit and a random draw of the rest. About 0.6% of all pairs of compound and target were hits.
How the values were obtained:
Assay in all cases: log2 fold change, soluble protein after heating vs DMSO (PISA); higher = thermal stabilisation; K562 cells, 10 uM, 30 min; active = over 0.2 and 3.5 SD of the protein, either way, in both replicates (recomputed)
bafetinib = compound: Cc1ccc(NC(=O)c2ccc(CN3CC[C@H](N(C)C)C3)c(C(F)(F)F)c2)cc1Nc1nccc(-c2cncnc2)n1 [bafetinib]
How it was run: (§1)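 K562 cells at 2×10^6 cells/mL were given 10 μM compound for 30 min. Aliquots then went through 3 min of heating across 48°C-58°C, were pooled, and were extracted in PBS with 0.5% NP-40 at 4°C, and the supernatant after 21,000xg for 90 min was quantified by TMTpro 16plex LC-MS/MS with channel sums equalised. Thermal stability relative to control samples, from duplicates, is given as log2 fold change.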

[1] = compound: Cc1cccc(CC(=O)N2CCc3c2ccc(-c2cn(C)c4ncnc(N)c24)c3F)n1
How it was run: as §1

nilotinib = compound: Cc1cn(-c2cc(NC(=O)c3ccc(C)c(Nc4nccc(-c5cccnc5)n4)c3)cc(C(F)(F)F)c2)cn1 [nilotinib]
How it was run: as §1

[2] = compound: Cc1nc(Nc2n[nH]c3c2CN(C(=O)N[C@H](CN(C)C)c2ccccc2)C3(C)C)c2sccc2n1
How it was run: as §1

dasatinib = compound: Cc1nc(Nc2ncc(C(=O)Nc3c(C)cccc3Cl)s2)cc(N2CCN(CCO)CC2)n1 [dasatinib]
How it was run: as §1

[3] = compound: Cc1ncc(-c2ccnc(Nc3ccc(S(C)(=O)=O)cc3)n2)n1C(C)C
How it was run: as §1

[4] = compound: Cn1cc(-c2ccc3c(c2)CCN3C(=O)Cc2cccc(C(F)(F)F)c2)c2c(N)ncnc21
How it was run: as §1

[5] = compound: Cn1cc(-c2ccc3nnc(C(F)(F)c4ccc5ncccc5c4)n3n2)cn1
How it was run: as §1

tipifarnib = compound: Cn1cncc1[C@@](N)(c1ccc(Cl)cc1)c1ccc2c(c1)c(-c1cccc(Cl)c1)cc(=O)n2C [tipifarnib]
How it was run: as §1

mubritinib = compound: FC(F)(F)c1ccc(/C=C/c2nc(COc3ccc(CCCCn4ccnn4)cc3)co2)cc1 [mubritinib]
How it was run: as §1

Measured: log2 fold change

TXNIP (UniProt Q9H3M7)
UniProt Q9H3M7, sequence (Q9H3M7 whole entry, looked up): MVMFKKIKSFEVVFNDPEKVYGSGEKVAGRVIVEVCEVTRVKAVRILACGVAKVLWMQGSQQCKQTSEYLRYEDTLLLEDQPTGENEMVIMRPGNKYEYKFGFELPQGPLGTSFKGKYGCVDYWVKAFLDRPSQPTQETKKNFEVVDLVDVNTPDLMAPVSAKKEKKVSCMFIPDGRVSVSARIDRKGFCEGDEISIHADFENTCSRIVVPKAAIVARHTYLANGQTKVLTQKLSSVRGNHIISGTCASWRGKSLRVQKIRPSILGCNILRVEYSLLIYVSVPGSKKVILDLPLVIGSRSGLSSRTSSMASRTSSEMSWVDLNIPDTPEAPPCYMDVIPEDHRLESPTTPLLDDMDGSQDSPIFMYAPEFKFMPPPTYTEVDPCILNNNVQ
inactive: bafetinib 0.03 | [1] -0.072 | nilotinib 0.018 | [2] 0.185 | dasatinib 0.005 | [3] -0.264 | [4] 0.105 | [5] -0.105 | tipifarnib 0.199 | mubritinib -0.264

TUBAL3 (UniProt A6NHL2)
inactive: bafetinib 0.167 | [1] 0.049 | nilotinib -0.144 | [2] 0.027 | dasatinib 0.051 | [3] -0.029 | [4] 0.005 | [5] -0.095 | tipifarnib -0.097 | mubritinib -0.01

VPS18 (UniProt Q9P253)
inactive: bafetinib -0.097 | [1] 0.059 | nilotinib -0.052 | [2] -0.069 | dasatinib -0.194 | [3] -0.022 | [4] 0.086 | [5] 0.089 | tipifarnib -0.047 | mubritinib 0.088

TSG101 (UniProt Q99816)
inactive: bafetinib -0.096 | [1] -0.034 | nilotinib -0.014 | [2] -0.081 | dasatinib -0.092 | [3] -0.007 | [4] 0.033 | [5] -0.024 | tipifarnib -0.033 | mubritinib 0.052

VPS50 (UniProt Q96JG6)
inactive: bafetinib 0.017 | [1] 0.088 | nilotinib -0.074 | [2] -0.077 | [3] 0.038 | [4] -0.019 | [5] -0.035 | tipifarnib -0.066 | mubritinib 0.045
active: dasatinib -0.257

UHRF1BP1 (UniProt Q6BDS2)
inactive: bafetinib 0.042 | [1] 0.015 | nilotinib 0.138 | [2] 0.003 | dasatinib 0.044 | [3] -0.023 | [4] 0.045 | [5] 0.021 | tipifarnib -0.005 | mubritinib 0.028

UBE4A isoform 2 (UniProt Q14139)
UniProt Q14139, sequence (Q14139 whole entry, looked up): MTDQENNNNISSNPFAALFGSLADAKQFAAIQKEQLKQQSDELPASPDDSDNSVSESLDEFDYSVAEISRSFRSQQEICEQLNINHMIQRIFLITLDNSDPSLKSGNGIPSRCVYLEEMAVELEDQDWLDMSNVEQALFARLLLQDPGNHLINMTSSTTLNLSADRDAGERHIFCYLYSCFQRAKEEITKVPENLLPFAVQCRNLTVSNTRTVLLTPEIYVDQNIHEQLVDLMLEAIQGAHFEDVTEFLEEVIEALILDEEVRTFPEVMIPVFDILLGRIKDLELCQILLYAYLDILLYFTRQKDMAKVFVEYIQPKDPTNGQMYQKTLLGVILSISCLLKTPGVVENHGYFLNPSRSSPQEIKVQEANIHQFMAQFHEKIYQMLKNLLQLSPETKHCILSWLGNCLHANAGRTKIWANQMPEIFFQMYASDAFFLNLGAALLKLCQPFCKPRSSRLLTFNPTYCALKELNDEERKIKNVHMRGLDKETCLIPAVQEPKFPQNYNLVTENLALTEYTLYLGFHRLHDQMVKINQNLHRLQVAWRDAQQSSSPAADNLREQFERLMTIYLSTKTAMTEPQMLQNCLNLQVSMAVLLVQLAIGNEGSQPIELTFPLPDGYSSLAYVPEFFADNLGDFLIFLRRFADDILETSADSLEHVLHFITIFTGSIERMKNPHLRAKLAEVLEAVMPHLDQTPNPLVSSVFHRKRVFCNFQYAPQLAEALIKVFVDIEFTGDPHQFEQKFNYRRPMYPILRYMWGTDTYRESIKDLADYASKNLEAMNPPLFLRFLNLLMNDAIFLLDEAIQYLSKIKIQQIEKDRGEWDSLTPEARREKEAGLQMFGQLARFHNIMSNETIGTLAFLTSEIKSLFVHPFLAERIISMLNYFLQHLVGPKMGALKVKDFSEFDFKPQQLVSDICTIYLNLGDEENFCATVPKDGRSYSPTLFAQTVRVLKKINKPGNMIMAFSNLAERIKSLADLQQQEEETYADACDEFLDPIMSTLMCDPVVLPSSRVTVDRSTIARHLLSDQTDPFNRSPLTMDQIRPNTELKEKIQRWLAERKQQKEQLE
inactive: bafetinib 0.01 | [1] 0.065 | nilotinib -0.111 | [2] -0.162 | dasatinib -0.196 | [3] 0.015 | [4] -0.183 | [5] -0.023 | tipifarnib -0.092 | mubritinib 0.021

TRIM28 (UniProt Q13263)
UniProt Q13263, sequence (Q13263 whole entry, looked up): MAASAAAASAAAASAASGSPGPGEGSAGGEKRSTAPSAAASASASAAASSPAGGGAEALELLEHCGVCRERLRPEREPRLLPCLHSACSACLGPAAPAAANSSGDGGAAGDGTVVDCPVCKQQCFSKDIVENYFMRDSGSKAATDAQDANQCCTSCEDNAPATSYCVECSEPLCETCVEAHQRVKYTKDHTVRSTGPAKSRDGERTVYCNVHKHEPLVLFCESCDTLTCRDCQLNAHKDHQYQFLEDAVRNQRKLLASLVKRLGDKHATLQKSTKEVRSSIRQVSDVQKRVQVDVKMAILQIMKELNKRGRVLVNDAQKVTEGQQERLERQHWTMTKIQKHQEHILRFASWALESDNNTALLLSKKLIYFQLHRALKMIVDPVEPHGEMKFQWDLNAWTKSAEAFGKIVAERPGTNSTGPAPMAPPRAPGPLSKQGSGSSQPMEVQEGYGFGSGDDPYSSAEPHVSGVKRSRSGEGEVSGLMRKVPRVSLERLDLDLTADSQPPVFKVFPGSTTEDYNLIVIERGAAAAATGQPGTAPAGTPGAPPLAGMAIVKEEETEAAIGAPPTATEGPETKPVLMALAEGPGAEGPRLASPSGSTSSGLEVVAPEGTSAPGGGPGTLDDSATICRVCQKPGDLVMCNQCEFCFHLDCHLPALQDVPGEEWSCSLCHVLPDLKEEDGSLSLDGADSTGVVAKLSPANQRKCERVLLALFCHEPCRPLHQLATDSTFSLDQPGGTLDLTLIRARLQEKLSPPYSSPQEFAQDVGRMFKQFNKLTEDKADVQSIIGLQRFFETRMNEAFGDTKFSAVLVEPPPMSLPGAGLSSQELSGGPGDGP
inactive: bafetinib 0.005 | [1] 0.011 | nilotinib -0.013 | [2] -0.035 | dasatinib -0.014 | [3] 0.013 | [4] -0.02 | [5] 0.004 | tipifarnib -0.035 | mubritinib 0.009

TMEM161B (UniProt Q8NDZ6)
active: dasatinib -0.273
inactive: bafetinib -0.01 | [1] 0.073 | nilotinib -0.148 | [2] -0.018 | [3] -0.046 | [4] -0.08 | [5] 0.103 | tipifarnib -0.043 | mubritinib 0.036

WASH2P (UniProt Q6VEQ5)
UniProt Q6VEQ5, sequence (Q6VEQ5 whole entry, looked up): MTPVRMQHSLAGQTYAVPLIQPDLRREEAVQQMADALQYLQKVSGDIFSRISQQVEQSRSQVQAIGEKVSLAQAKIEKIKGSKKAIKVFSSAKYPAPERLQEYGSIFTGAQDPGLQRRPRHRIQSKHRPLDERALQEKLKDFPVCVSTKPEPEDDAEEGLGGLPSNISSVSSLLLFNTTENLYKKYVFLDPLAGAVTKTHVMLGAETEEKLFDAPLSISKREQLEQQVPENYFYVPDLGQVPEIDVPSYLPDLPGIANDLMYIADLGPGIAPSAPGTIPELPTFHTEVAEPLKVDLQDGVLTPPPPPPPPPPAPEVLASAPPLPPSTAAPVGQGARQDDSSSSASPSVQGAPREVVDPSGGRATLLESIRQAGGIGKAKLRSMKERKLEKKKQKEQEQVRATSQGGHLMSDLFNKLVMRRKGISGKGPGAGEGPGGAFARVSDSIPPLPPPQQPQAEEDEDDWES
inactive: bafetinib -0.06 | [1] 0.017 | nilotinib -0.069 | [2] -0.019 | dasatinib 0.03 | [3] 0.01 | [4] -0.008 | [5] 0.011 | tipifarnib 0.043 | mubritinib 0.06

TUBA4A (UniProt P68366)
inactive: bafetinib 0.038 | [1] -0.028 | nilotinib -0.011 | [2] 0.008 | dasatinib -0.102 | [3] -0.009 | [4] 0.047 | [5] 0.051 | tipifarnib -0.073 | mubritinib 0.073

UGDH (UniProt O60701)
active: [2] -0.377
inactive: bafetinib 0.018 | [1] 0.062 | nilotinib -0.045 | dasatinib -0.043 | [3] -0.24 | [4] 0.151 | [5] 0.09 | tipifarnib -0.034 | mubritinib 0.202

TOMM20 (UniProt Q15388)
inactive: bafetinib -0.194 | [1] -0.035 | nilotinib -0.002 | [2] -0.031 | dasatinib 0.039 | [3] 0.01 | [4] 0.003 | [5] 0.006 | tipifarnib -0.095 | mubritinib 0.017

XPO5 (UniProt Q9HAV4)
UniProt Q9HAV4, sequence (Q9HAV4 whole entry, looked up): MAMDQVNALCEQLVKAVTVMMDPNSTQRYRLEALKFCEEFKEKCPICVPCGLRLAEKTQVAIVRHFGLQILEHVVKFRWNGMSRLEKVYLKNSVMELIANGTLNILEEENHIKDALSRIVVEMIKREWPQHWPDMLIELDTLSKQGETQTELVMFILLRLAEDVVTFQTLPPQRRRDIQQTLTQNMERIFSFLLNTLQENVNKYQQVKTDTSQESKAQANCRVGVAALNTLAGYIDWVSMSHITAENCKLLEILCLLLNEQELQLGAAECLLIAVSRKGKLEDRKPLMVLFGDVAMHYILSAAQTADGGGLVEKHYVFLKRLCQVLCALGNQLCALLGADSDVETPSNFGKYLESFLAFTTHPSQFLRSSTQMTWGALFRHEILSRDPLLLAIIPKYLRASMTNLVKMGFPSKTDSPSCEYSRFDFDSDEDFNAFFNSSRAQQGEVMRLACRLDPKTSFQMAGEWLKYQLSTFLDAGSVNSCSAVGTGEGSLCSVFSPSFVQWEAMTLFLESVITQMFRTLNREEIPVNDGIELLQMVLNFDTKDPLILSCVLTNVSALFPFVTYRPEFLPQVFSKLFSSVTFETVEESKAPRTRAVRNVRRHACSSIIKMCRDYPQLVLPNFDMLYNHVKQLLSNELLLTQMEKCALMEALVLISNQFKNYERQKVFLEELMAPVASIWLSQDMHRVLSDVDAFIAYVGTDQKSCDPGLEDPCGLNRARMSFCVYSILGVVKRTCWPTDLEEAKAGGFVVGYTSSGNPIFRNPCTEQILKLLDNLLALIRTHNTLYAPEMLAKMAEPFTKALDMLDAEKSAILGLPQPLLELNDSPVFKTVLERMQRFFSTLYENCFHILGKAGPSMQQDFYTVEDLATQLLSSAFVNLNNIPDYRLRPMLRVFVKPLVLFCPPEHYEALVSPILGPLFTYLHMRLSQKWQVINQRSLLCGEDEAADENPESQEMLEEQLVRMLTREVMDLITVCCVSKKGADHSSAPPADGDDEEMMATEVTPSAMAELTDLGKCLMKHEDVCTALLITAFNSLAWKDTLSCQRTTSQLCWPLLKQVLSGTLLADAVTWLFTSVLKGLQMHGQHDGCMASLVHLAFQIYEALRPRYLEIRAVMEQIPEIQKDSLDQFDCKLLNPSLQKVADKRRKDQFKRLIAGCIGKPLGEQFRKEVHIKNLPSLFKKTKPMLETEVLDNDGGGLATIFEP
inactive: bafetinib -0.037 | [1] 0.036 | nilotinib -0.07 | [2] -0.118 | dasatinib -0.11 | [3] -0.054 | [4] 0.026 | [5] 0.004 | tipifarnib -0.071 | mubritinib 0.006

TTC4 (UniProt O95801)
inactive: bafetinib 0.036 | [1] 0.116 | nilotinib -0.034 | [2] -0.094 | dasatinib -0.137 | [3] 0.003 | [4] 0.019 | [5] 0 | tipifarnib -0.077 | mubritinib 0.061

VPS28 (UniProt Q9UK41)
inactive: bafetinib -0.017 | [1] -0.021 | nilotinib -0.153 | [2] -0.063 | dasatinib -0.209 | [3] -0.019 | [4] 0.01 | [5] 0.006 | tipifarnib -0.051 | mubritinib 0.046

WDR37 isoform 2 (UniProt Q9Y2I8)
inactive: bafetinib 0.039 | [1] -0.093 | nilotinib -0.073 | [2] 0.039 | dasatinib 0.005 | [3] -0.05 | [4] -0.024 | [5] 0.017 | tipifarnib 0.083 | mubritinib -0.021

UBE3D (UniProt Q7Z6J8)
inactive: bafetinib -0.036 | [1] -0.047 | nilotinib 0.043 | [2] -0.001 | dasatinib -0.071 | [3] 0.037 | [4] 0.003 | [5] 0.013 | tipifarnib -0.049 | mubritinib 0.009

UQCR10 (UniProt Q9UDW1)
UniProt Q9UDW1, sequence (Q9UDW1 whole entry, looked up): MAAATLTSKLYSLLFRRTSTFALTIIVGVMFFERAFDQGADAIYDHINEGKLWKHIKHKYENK
inactive: bafetinib -0.047 | [1] -0.011 | nilotinib -0.003 | [2] 0.02 | dasatinib -0.009 | [3] -0.059 | [4] 0.072 | [5] 0.084 | tipifarnib 0.007 | mubritinib -0.024

XPO6 (UniProt Q96QU8)
inactive: bafetinib 0.057 | [1] -0.05 | nilotinib -0.143 | [2] -0.148 | dasatinib -0.109 | [3] 0.027 | [4] -0.001 | [5] -0.117 | tipifarnib -0.111 | mubritinib 0.092

XRCC6 (UniProt P12956)
inactive: bafetinib -0.003 | [1] 0.032 | nilotinib -0.067 | [2] -0.248 | dasatinib -0.147 | [3] -0.07 | [4] -0.01 | [5] 0.018 | tipifarnib -0.104 | mubritinib 0.043

TSFM (UniProt P43897)
inactive: bafetinib 0.091 | [1] -0.087 | nilotinib 0.062 | [2] -0.217 | dasatinib -0.143 | [3] 0.039 | [4] 0.033 | [5] 0.033 | tipifarnib 0.013
active: mubritinib -0.36

UFL1 (UniProt O94874)
UniProt O94874, sequence (O94874 whole entry, looked up): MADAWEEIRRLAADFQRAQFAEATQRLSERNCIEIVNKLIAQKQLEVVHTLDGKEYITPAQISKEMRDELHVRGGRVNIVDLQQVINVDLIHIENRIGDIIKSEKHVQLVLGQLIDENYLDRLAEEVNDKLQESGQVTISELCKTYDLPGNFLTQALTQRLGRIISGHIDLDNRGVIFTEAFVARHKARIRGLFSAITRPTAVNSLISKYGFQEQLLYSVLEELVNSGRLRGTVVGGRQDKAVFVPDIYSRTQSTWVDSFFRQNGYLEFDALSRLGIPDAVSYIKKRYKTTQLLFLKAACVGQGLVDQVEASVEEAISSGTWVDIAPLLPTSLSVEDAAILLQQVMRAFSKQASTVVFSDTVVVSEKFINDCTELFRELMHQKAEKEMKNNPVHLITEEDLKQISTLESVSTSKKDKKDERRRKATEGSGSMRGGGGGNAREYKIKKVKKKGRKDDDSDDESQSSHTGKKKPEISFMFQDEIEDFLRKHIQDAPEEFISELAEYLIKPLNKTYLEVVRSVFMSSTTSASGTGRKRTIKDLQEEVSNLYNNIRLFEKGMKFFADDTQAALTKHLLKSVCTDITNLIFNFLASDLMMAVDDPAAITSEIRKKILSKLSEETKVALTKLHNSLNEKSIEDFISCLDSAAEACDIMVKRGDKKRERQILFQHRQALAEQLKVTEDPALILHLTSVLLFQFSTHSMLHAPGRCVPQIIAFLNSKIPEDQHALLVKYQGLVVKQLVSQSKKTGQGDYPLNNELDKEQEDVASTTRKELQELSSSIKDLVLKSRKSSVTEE
inactive: bafetinib 0.032 | [1] 0.018 | nilotinib -0.119 | [2] -0.009 | dasatinib -0.165 | [3] 0.083 | [4] -0.013 | [5] -0.007 | tipifarnib -0.052 | mubritinib 0.062

UBE2E3 (UniProt Q969T4)
inactive: bafetinib -0.029 | [1] -0.029 | nilotinib -0.126 | [2] 0.023 | dasatinib -0.113 | [3] 0.025 | [4] -0.028 | [5] -0.004 | tipifarnib -0.131 | mubritinib 0.056

TMEM263 (UniProt Q8WUH6)
inactive: bafetinib -0.434 | [1] 0.037 | nilotinib -0.079 | [2] -0.027 | dasatinib -0.249 | [3] 0.124 | [4] -0.011 | [5] 0.02 | tipifarnib -0.182 | mubritinib 0.054

TMEM41A (UniProt Q96HV5)
active: [1] 0.276
inactive: bafetinib -0.037 | nilotinib -0.008 | [2] -0.01 | dasatinib 0.054 | [3] -0.049 | [5] 0.082 | tipifarnib 0.026 | mubritinib 0.062

VAMP7 (UniProt P51809)
inactive: bafetinib -0.066 | [1] 0.025 | nilotinib -0.034 | [2] -0.04 | dasatinib 0.002 | [3] 0.023 | [4] 0.017 | [5] 0.086 | tipifarnib -0.04 | mubritinib 0.003

TRIP10 (UniProt Q15642)
inactive: bafetinib -0.042 | [1] 0.05 | nilotinib 0.098 | [2] -0.017 | dasatinib -0.06 | [3] -0.021 | [4] 0.045 | [5] 0.024 | tipifarnib -0.01 | mubritinib 0.048

TNNC2 (UniProt P02585)
inactive: bafetinib -0.057 | [1] -0.058 | nilotinib 0.057 | [2] 0.024 | dasatinib 0.022 | [3] -0.015 | [4] 0.049 | [5] 0.032 | tipifarnib 0.015 | mubritinib 0.001

VKORC1 (UniProt Q9BQB6)
UniProt Q9BQB6, sequence (Q9BQB6 whole entry, looked up): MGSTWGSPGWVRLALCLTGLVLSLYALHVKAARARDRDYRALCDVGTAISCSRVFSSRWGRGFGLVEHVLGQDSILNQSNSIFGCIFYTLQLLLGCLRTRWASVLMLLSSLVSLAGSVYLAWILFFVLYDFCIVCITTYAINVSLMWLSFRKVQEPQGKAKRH
inactive: bafetinib -0.062 | [1] 0.045 | nilotinib -0.008 | [2] 0.013 | dasatinib -0.049 | [3] -0.013 | [4] 0.105 | [5] 0.081 | tipifarnib 0 | mubritinib 0.035
